According to the supplement of paper PMC8975748:
Where a name gives a salt, the structure may show the parent alone. ± gives the standard deviation of the averaged measurements.

What was measured:
[1] = system: Saccharomyces cerevisiae BY4741 SeMeCo community; assay: mean cell size (pixel area) (pixels); higher = larger cells; details: 10 µM; 24 h; SM minimal medium
Procedure, shortened: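 A Saccharomyces cerevisiae BY4741 community carrying four plasmids, each with a fluorescent marker and each complementing one auxotrophy, was exposed for 24 h to drug at a final 10 µM in SM medium in acoustically predosed 384-well plates. The overnight preculture (OD600 = 1.0) was diluted to OD600 = 0.3 before 70 µl was added per well. Cells were then fixed with paraformaldehyde, imaged by automated confocal microscopy and analysed in Harmony to derive mean cell pixel area per well, averaged over 3 replicates. Same SeMeCo high-content imaging drug screen: Selleck FDA-approved drugs at 10 µM, 24 h in SM medium, 384-well plates, 3 replicates.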

[2] = system: Saccharomyces cerevisiae BY4741 SeMeCo community; assay: z-score of prototroph abundance vs DMSO median; higher = larger share of this subpopulation than in DMSO controls; details: 10 µM; 24 h; SM minimal medium; subpopulation (auxotrophy): Prototroph
Procedure, shortened: (§1)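 Cells of a Saccharomyces cerevisiae BY4741 community, carrying four plasmids that each restored one auxotrophy and encoded a distinct fluorescent protein, were pre-grown overnight to OD600 1.0 and diluted to 0.3. A 70 µl volume was added to 384-well plates acoustically predosed with library drugs (10 µM final) and grown 24 h in minimal SM medium. After paraformaldehyde fixation, automated confocal microscopy was used, with single-auxotroph fluorescent strains for thresholds and autofluorescence correction. The abundance of each subpopulation was scored as a z-score against the vehicle-well median.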

[3] = system: Saccharomyces cerevisiae BY4741 SeMeCo community; assay: z-score of subpopulation abundance vs DMSO median, subpopulation auxotrophic for M; higher = larger share of this subpopulation than in DMSO controls; details: 10 µM; 24 h; SM minimal medium; subpopulation (auxotrophy): M
Procedure, shortened: as §1

[4] = system: Saccharomyces cerevisiae BY4741 SeMeCo community; assay: z-score of subpopulation abundance vs DMSO median, subpopulation auxotrophic for L; higher = larger share of this subpopulation than in DMSO controls; details: 10 µM; 24 h; SM minimal medium; subpopulation (auxotrophy): L
Procedure, shortened: as §1

[5] = system: Saccharomyces cerevisiae BY4741 SeMeCo community; assay: z-score of subpopulation abundance vs DMSO median, subpopulation auxotrophic for U; higher = larger share of this subpopulation than in DMSO controls; details: 10 µM; 24 h; SM minimal medium; subpopulation (auxotrophy): U
Procedure, shortened: as §1

[6] = system: Saccharomyces cerevisiae BY4741 SeMeCo community; assay: z-score of subpopulation abundance vs DMSO median, subpopulation auxotrophic for H; higher = larger share of this subpopulation than in DMSO controls; details: 10 µM; 24 h; SM minimal medium; subpopulation (auxotrophy): H
Procedure, shortened: as §1

[7] = system: Saccharomyces cerevisiae BY4741 SeMeCo community; assay: z-score of subpopulation abundance vs DMSO median, subpopulation auxotrophic for LU; higher = larger share of this subpopulation than in DMSO controls; details: 10 µM; 24 h; SM minimal medium; subpopulation (auxotrophy): LU
Procedure, shortened: as §1

[8] = system: Saccharomyces cerevisiae BY4741 SeMeCo community; assay: z-score of subpopulation abundance vs DMSO median, subpopulation auxotrophic for LM; higher = larger share of this subpopulation than in DMSO controls; details: 10 µM; 24 h; SM minimal medium; subpopulation (auxotrophy): LM
Procedure, shortened: as §1

[9] = system: Saccharomyces cerevisiae BY4741 SeMeCo community; assay: z-score of subpopulation abundance vs DMSO median, subpopulation auxotrophic for HU; higher = larger share of this subpopulation than in DMSO controls; details: 10 µM; 24 h; SM minimal medium; subpopulation (auxotrophy): HU
Procedure, shortened: as §1

[10] = system: Saccharomyces cerevisiae BY4741 SeMeCo community; assay: z-score of subpopulation abundance vs DMSO median, subpopulation auxotrophic for UM; higher = larger share of this subpopulation than in DMSO controls; details: 10 µM; 24 h; SM minimal medium; subpopulation (auxotrophy): UM
Procedure, shortened: as §1

[11] = system: Saccharomyces cerevisiae BY4741 SeMeCo community; assay: z-score of subpopulation abundance vs DMSO median, subpopulation auxotrophic for HL; higher = larger share of this subpopulation than in DMSO controls; details: 10 µM; 24 h; SM minimal medium; subpopulation (auxotrophy): HL
Procedure, shortened: as §1

[12] = system: Saccharomyces cerevisiae BY4741 SeMeCo community; assay: z-score of subpopulation abundance vs DMSO median, subpopulation auxotrophic for HLM; higher = larger share of this subpopulation than in DMSO controls; details: 10 µM; 24 h; SM minimal medium; subpopulation (auxotrophy): HLM
Procedure, shortened: as §1

[13] = system: Saccharomyces cerevisiae BY4741 SeMeCo community; assay: z-score of subpopulation abundance vs DMSO median, subpopulation auxotrophic for HUM; higher = larger share of this subpopulation than in DMSO controls; details: 10 µM; 24 h; SM minimal medium; subpopulation (auxotrophy): HUM
Procedure, shortened: as §1

[14] = system: Saccharomyces cerevisiae BY4741 SeMeCo community; assay: z-score of subpopulation abundance vs DMSO median, subpopulation auxotrophic for LUM; higher = larger share of this subpopulation than in DMSO controls; details: 10 µM; 24 h; SM minimal medium; subpopulation (auxotrophy): LUM
Procedure, shortened: as §1

[15] = system: Saccharomyces cerevisiae BY4741 SeMeCo community; assay: z-score of subpopulation abundance vs DMSO median, subpopulation auxotrophic for HLUM; higher = larger share of this subpopulation than in DMSO controls; details: 10 µM; 24 h; SM minimal medium; subpopulation (auxotrophy): HLUM
Procedure, shortened: as §1

[16] = system: Saccharomyces cerevisiae BY4741 SeMeCo community; assay: z-score of subpopulation abundance vs DMSO median, subpopulation auxotrophic for HM; higher = larger share of this subpopulation than in DMSO controls; details: 10 µM; 24 h; SM minimal medium; subpopulation (auxotrophy): HM
Procedure, shortened: as §1

In the case of `CC(=O)O[C@H]1C[C@@H]2CC[C@@H]3[C@H](CC[C@@]4(C)[C@H]3C[C@H]([N+]3(C)CCCCC3)[C@@H]4OC(C)=O)[C@@]2(C)C[C@@H]1N1CCCCC1` [Vecuronium Bromide], the mean cell size [1] is reported as 12.4 ± 0.31, the “z-score of prototroph abundance” value [2] is reported as 0.67 and the “z-score of subpopulation abundance” value [3] is reported as -0.47. For the same molecule, the “z-score of subpopulation abundance” value [4] was 0.57, the “z-score of subpopulation abundance” value [5] was -0.48 and the “z-score of subpopulation abundance” value [6] was -0.09. For the same molecule, the “z-score of subpopulation abundance” value [7] was 0, the “z-score of subpopulation abundance” value [8] was -1.11 and the “z-score of subpopulation abundance” value [9] was -0.65. The “z-score of subpopulation abundance” value [10] was -0.59, the “z-score of subpopulation abundance” value [11] was -0.24 and the “z-score of subpopulation abundance” value [12] was -0.5. For the same molecule, the “z-score of subpopulation abundance” value [13] was 0.09, the “z-score of subpopulation abundance” value [14] was -0.05 and the “z-score of subpopulation abundance” value [15] was 0.24.
In the case of `CCOc1cc(N)c(Cl)cc1C(=O)NCC1CN(Cc2ccc(F)cc2)CCO1` (configuration not stated) [Mosapride Citrate], the mean cell size [1] is reported as 12.5 ± 0.12, the “z-score of prototroph abundance” value [2] is reported as -0.84 and the “z-score of subpopulation abundance” value [3] is reported as 0.17. The “z-score of subpopulation abundance” value [4] was 0.92, the “z-score of subpopulation abundance” value [5] was 0.31 and the “z-score of subpopulation abundance” value [6] was -0.34. For the same molecule, the “z-score of subpopulation abundance” value [7] was 0.9, the “z-score of subpopulation abundance” value [8] was -0.05 and the “z-score of subpopulation abundance” value [16] was 0.32. For the same molecule, the “z-score of subpopulation abundance” value [9] was 0.11, the “z-score of subpopulation abundance” value [10] was 0.37 and the “z-score of subpopulation abundance” value [11] was 0.35. For the same molecule, the “z-score of subpopulation abundance” value [12] was 0.62, the “z-score of subpopulation abundance” value [14] was 0.54 and the “z-score of subpopulation abundance” value [15] was 1.04.
For `COc1cc2c(cc1OC)-c1cc3ccc(OC)c(OC)c3c[n+]1CC2` [Palmatine], the “z-score of prototroph abundance” value [2] was -0.25, the “z-score of subpopulation abundance” value [3] was -0.17 and the “z-score of subpopulation abundance” value [4] was 2.2. For the same molecule, the “z-score of subpopulation abundance” value [5] was -0.98, the “z-score of subpopulation abundance” value [7] was -0.2 and the “z-score of subpopulation abundance” value [8] was 1.94. The “z-score of subpopulation abundance” value [9] was -1.11, the “z-score of subpopulation abundance” value [10] was -0.01 and the “z-score of subpopulation abundance” value [11] was 1.04. The “z-score of subpopulation abundance” value [12] was 0.37 and the “z-score of subpopulation abundance” value [15] was 1.87.
With `CCOC(=O)C1=C(C)NC(C)=C(C(=O)OC)C1c1cccc([N+](=O)[O-])c1` (configuration not stated) [Nitrendipine] the mean cell size [1] was 12.5 ± 0.13, the “z-score of prototroph abundance” value [2] was 0.18 and the “z-score of subpopulation abundance” value [3] was -0.21. The “z-score of subpopulation abundance” value [4] was -1.96, the “z-score of subpopulation abundance” value [5] was 1.29 and the “z-score of subpopulation abundance” value [7] was -0.48. For the same molecule, the “z-score of subpopulation abundance” value [8] was -1.23, the “z-score of subpopulation abundance” value [16] was -0.08 and the “z-score of subpopulation abundance” value [9] was 1.51. The “z-score of subpopulation abundance” value [10] was 0.62, the “z-score of subpopulation abundance” value [11] was -0.8 and the “z-score of subpopulation abundance” value [13] was 0.52. The “z-score of subpopulation abundance” value [14] was -1.36 and the “z-score of subpopulation abundance” value [15] was -1.04.
For `CN1C2CCC1CC(OC(=O)C(O)c1ccccc1)C2` (configuration not stated) [Homatropine Bromide], the mean cell size [1] was 12.31 ± 0.032, the “z-score of prototroph abundance” value [2] was -0.38 and the “z-score of subpopulation abundance” value [3] was -0.4. The “z-score of subpopulation abundance” value [4] was -0.11, the “z-score of subpopulation abundance” value [5] was 1.49 and the “z-score of subpopulation abundance” value [6] was -0.41. The “z-score of subpopulation abundance” value [7] was 0.66, the “z-score of subpopulation abundance” value [16] was -1.06 and the “z-score of subpopulation abundance” value [9] was 0.61. For the same molecule, the “z-score of subpopulation abundance” value [10] was 0.94, the “z-score of subpopulation abundance” value [11] was -0.63 and the “z-score of subpopulation abundance” value [12] was -0.76. For the same molecule, the “z-score of subpopulation abundance” value [13] was 0, the “z-score of subpopulation abundance” value [14] was 0.09 and the “z-score of subpopulation abundance” value [15] was 0.14.
`O=C([O-])CC(O)(CC(=O)[O-])C(=O)[O-].O=C([O-])CC(O)(CC(=O)[O-])C(=O)[O-].[Bi+3].[K+].[K+].[K+].[K+].[K+]` [Bismuth Subcitrate Potassium] was tested, and the “z-score of prototroph abundance” value [2] was 0.38, the “z-score of subpopulation abundance” value [3] was -3.84 and the “z-score of subpopulation abundance” value [4] was 2.37. For the same molecule, the “z-score of subpopulation abundance” value [5] was -0.49, the “z-score of subpopulation abundance” value [6] was 3.24 and the “z-score of subpopulation abundance” value [7] was 1.34. For the same molecule, the “z-score of subpopulation abundance” value [8] was -1.07, the “z-score of subpopulation abundance” value [16] was -1.66 and the “z-score of subpopulation abundance” value [9] was 2.94. The “z-score of subpopulation abundance” value [10] was -2.69, the “z-score of subpopulation abundance” value [11] was 4.34 and the “z-score of subpopulation abundance” value [12] was 1.76. For the same molecule, the “z-score of subpopulation abundance” value [13] was -1.79, the “z-score of subpopulation abundance” value [14] was 0.14 and the “z-score of subpopulation abundance” value [15] was 0.65.
In the case of `Nc1nc2[nH]cc(CCc3ccc(C(=O)N[C@@H](CCC(=O)O)C(=O)O)cc3)c2c(=O)[nH]1` [Pemetrexed Disodium Hydrate], the mean cell size [1] is reported as 14.5 ± 0.077, the “z-score of prototroph abundance” value [2] is reported as 3.18 and the “z-score of subpopulation abundance” value [3] is reported as -9.02. For the same molecule, the “z-score of subpopulation abundance” value [4] was 3.26, the “z-score of subpopulation abundance” value [5] was -1.03 and the “z-score of subpopulation abundance” value [7] was 1.43. The “z-score of subpopulation abundance” value [16] was -4.93, the “z-score of subpopulation abundance” value [9] was 1.99 and the “z-score of subpopulation abundance” value [10] was -7.6. For the same molecule, the “z-score of subpopulation abundance” value [12] was 1.25, the “z-score of subpopulation abundance” value [14] was -3.47 and the “z-score of subpopulation abundance” value [15] was 3.48.
